Measurements published in the supplement of paper PMC6897291.

Tests used:
U-2932 [1] = experiment: growth inhibition by drug alone (1 - RLU/untreated control) (fraction); higher = stronger inhibition; conditions: 177Lu-lilotomab satetraxetan 0 ug/ml
Outline: (§1)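 A radiolabelled anti-CD37 antibody conjugate (~600 MBq/mg) was applied for 18 h at 0.5 µg/ml to RIVA and 1 µg/ml to U-2932 cells, with untreated cells run alongside. All cells were washed and seeded at 3,000 cells/well onto library-printed plates at 10/100 nM (RIVA) or 10/1,000 nM (U-2932). Growth inhibition was based on RealTime-Glo luminescence compared with untreated no-drug wells. Daily reads began on day 3 after 1 h at 37°C, with each value being 1 − RLU/mean of the 48 such wells on that plate.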

RIVA [2] = experiment: as above; conditions: 177Lu-lilotomab satetraxetan 0 ug/ml
Outline: as §1

U-2932 [3] = experiment: growth inhibition by drug plus 177Lu-lilotomab satetraxetan (1 - RLU/untreated control) (fraction); higher = stronger inhibition; conditions: 177Lu-lilotomab satetraxetan 1 ug/ml
Outline: as §1

RIVA [4] = experiment: as above; conditions: 177Lu-lilotomab satetraxetan 0.5 ug/ml
Outline: as §1

Structure (SMILES) | growth inhibition by drug alone (U-2932 [1]; 10 nM, time (day): 3) | growth inhibition by drug alone (U-2932 [1]; 10 nM, time (day): 4) | growth inhibition by drug alone (U-2932 [1]; 10 nM, time (day): 5) | growth inhibition by drug alone (U-2932 [1]; 10 nM, time (day): 6) | growth inhibition by drug alone (U-2932 [1]; 1000 nM, time (day): 3) | growth inhibition by drug alone (U-2932 [1]; 1000 nM, time (day): 4) | growth inhibition by drug alone (U-2932 [1]; 1000 nM, time (day): 5) | growth inhibition by drug alone (U-2932 [1]; 1000 nM, time (day): 6) | growth inhibition by drug alone (RIVA [2]; 10 nM, time (day): 3) | growth inhibition by drug alone (RIVA [2]; 10 nM, time (day): 4) | growth inhibition by drug alone (RIVA [2]; 10 nM, time (day): 5) | growth inhibition by drug alone (RIVA [2]; 10 nM, time (day): 6) | growth inhibition by drug alone (RIVA [2]; 100 nM, time (day): 3) | growth inhibition by drug alone (RIVA [2]; 100 nM, time (day): 4) | growth inhibition by drug alone (RIVA [2]; 100 nM, time (day): 5) | growth inhibition by drug alone (RIVA [2]; 100 nM, time (day): 6) | growth inhibition by drug plus 177Lu-lilotomab satetraxetan (U-2932 [3]; 10 nM, time (day): 3) | growth inhibition by drug plus 177Lu-lilotomab satetraxetan (U-2932 [3]; 10 nM, time (day): 4) | growth inhibition by drug plus 177Lu-lilotomab satetraxetan (U-2932 [3]; 10 nM, time (day): 5) | growth inhibition by drug plus 177Lu-lilotomab satetraxetan (U-2932 [3]; 10 nM, time (day): 6) | growth inhibition by drug plus 177Lu-lilotomab satetraxetan (U-2932 [3]; 1000 nM, time (day): 3) | growth inhibition by drug plus 177Lu-lilotomab satetraxetan (U-2932 [3]; 1000 nM, time (day): 4) | growth inhibition by drug plus 177Lu-lilotomab satetraxetan (U-2932 [3]; 1000 nM, time (day): 5) | growth inhibition by drug plus 177Lu-lilotomab satetraxetan (U-2932 [3]; 1000 nM, time (day): 6) | growth inhibition by drug plus 177Lu-lilotomab satetraxetan (RIVA [4]; 10 nM, time (day): 3) | growth inhibition by drug plus 177Lu-lilotomab satetraxetan (RIVA [4]; 10 nM, time (day): 4) | growth inhibition by drug plus 177Lu-lilotomab satetraxetan (RIVA [4]; 10 nM, time (day): 5) | growth inhibition by drug plus 177Lu-lilotomab satetraxetan (RIVA [4]; 10 nM, time (day): 6) | growth inhibition by drug plus 177Lu-lilotomab satetraxetan (RIVA [4]; 100 nM, time (day): 3) | growth inhibition by drug plus 177Lu-lilotomab satetraxetan (RIVA [4]; 100 nM, time (day): 4) | growth inhibition by drug plus 177Lu-lilotomab satetraxetan (RIVA [4]; 100 nM, time (day): 5) | growth inhibition by drug plus 177Lu-lilotomab satetraxetan (RIVA [4]; 100 nM, time (day): 6)
CC(C)c1ccc(Cn2ccc3c4c(N)nc(NC5CC5)nc4ccc32)cc1 | 0.155 | 0.138 | 0.0759 | 0.0356 | 0.976 | 0.977 | 0.982 | 0.985 | 0.0749 | 0.155 | 0.0828 | -0.0413 | 0.639 | 0.486 | 0.491 | 0.444 | 0.151 | 0.196 | 0.261 | 0.274 | 0.982 | 0.983 | 0.986 | 0.989 | 0.658 | 0.702 | 0.716 | 0.712 | 0.787 | 0.778 | 0.786 | 0.799
Nc1nccc(Oc2ccc(NC(=O)c3c[nH]cc(-c4ccc(F)cc4)c3=O)cc2F)c1Cl | -0.0716 | -0.0777 | -0.0731 | -0.06 | -0.103 | -0.0916 | -0.0987 | -0.109 | -0.189 | -0.254 | -0.278 | -0.424 | -0.523 | -0.459 | -0.483 | -0.598 | -0.0906 | -0.0231 | 0.0271 | 0.0973 | -0.0589 | 0.0171 | 0.0665 | 0.209 | 0.468 | 0.516 | 0.536 | 0.547 | 0.364 | 0.43 | 0.425 | 0.43
COc1ccc(CCN(C)CCCOc2ccc(S(=O)(=O)c3c(C(C)C)n(C)c4ccccc34)cc2)cc1OC | 0.0869 | 0.0667 | 0.0917 | -0.0299 | 0.0603 | 0.0699 | -0.0056 | -0.132 | 0.00966 | 0.000445 | -0.0789 | -0.342 | -0.377 | -0.25 | -0.308 | -0.545 | 0.0456 | 0.0938 | 0.156 | 0.171 | 0.135 | 0.145 | 0.18 | 0.298 | 0.605 | 0.642 | 0.664 | 0.661 | 0.48 | 0.536 | 0.542 | 0.544
Cc1nc(Nc2ncc(C(=O)Nc3c(C)cccc3Cl)s2)cc(N2CCN(CCO)CC2)n1 | -0.00248 | -0.0473 | -0.15 | -0.0827 | 0.487 | 0.65 | 0.693 | 0.752 | 0.376 | 0.323 | 0.282 | 0.128 | 0.779 | 0.826 | 0.856 | 0.867 | -0.0537 | -0.0412 | -0.0107 | 0.0287 | 0.607 | 0.75 | 0.816 | 0.88 | 0.558 | 0.581 | 0.582 | 0.575 | 0.838 | 0.89 | 0.901 | 0.91
CC(c1cc2ccccc2s1)N(O)C(N)=O (configuration not stated) [Zileuton] | 0.0373 | 0.016 | -0.0853 | -0.151 | -0.0669 | -0.0105 | -0.0851 | -0.12 | -0.0289 | -0.0441 | -0.104 | -0.421 | -0.161 | -0.195 | -0.186 | -0.323 | -0.00999 | 0.00112 | 0.025 | 0.0355 | -0.0574 | 0.0263 | -0.0233 | 0.0666 | 0.389 | 0.507 | 0.537 | 0.547 | 0.4 | 0.496 | 0.496 | 0.482
O=C1CN2Cc3c(ccc(Cl)c3Cl)N=C2N1 [Anagrelide] | 0.0875 | 0.0814 | 0.0131 | -0.134 | 0.102 | 0.0873 | -0.0302 | -0.00421 | -0.0185 | 0.0438 | -0.0392 | -0.302 | -0.0533 | 0.019 | 0.0156 | -0.0326 | 0.101 | 0.141 | 0.208 | 0.23 | 0.0939 | 0.117 | 0.178 | 0.243 | 0.547 | 0.616 | 0.633 | 0.635 | 0.54 | 0.612 | 0.625 | 0.631
CC[C@H](CO)Nc1nc(NCc2ccccc2)c2ncn(C(C)C)c2n1 [Roscovitine (Seliciclib, CYC202)] | 0.0612 | 0.034 | -0.0433 | -0.134 | -0.0928 | -0.0155 | -0.074 | -0.195 | 0.0751 | 0.0434 | 0.0188 | -0.143 | -0.0194 | -0.0523 | -0.0745 | -0.157 | 0.0443 | 0.0516 | 0.0573 | 0.114 | -0.105 | 0.0161 | -0.0091 | -0.013 | 0.429 | 0.539 | 0.544 | 0.554 | 0.49 | 0.54 | – | –
